Reference: PubChem BioAssay (EPA / NIEHS)
Records with an inconclusive call do not appear. Active and inactive are the calls of the source. The calls were made as follows: active = hit-call score of the fitted dose curve at least 0.9, where 1 is the maximum; inconclusive = response in the unintended direction; inactive = score below 0.9.

Legend:
[1] = biological target: human Dopamine Receptor D4.4 (DRD4.4), DRD4 (gene 1815) (UniProt P21917); assay: NVS_GPCR_hDRD4.4: NovaScreen (NVS) G Protein-Coupled Receptor Assay for human Dopamine Receptor D4.4 (DRD4.4) (AID 2283264)
Procedure, shortened: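 Radioligand displacement on human DRD4.4 from CHO-derived membranes, 1 hour incubation, bound counts read by filtration and scintillation. Primary screen in duplicate at 25 uM; actives followed up in concentration series.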

[2] = biological target: human Dopamine Receptor D2 (DRD2), DRD2 (gene 1813) (UniProt P14416); assay: NVS_GPCR_hDRD2s: NovaScreen (NVS) G Protein-Coupled Receptor Assay for human Dopamine Receptor D2 (DRD2) (AID 2283266)
Chain of human Dopamine Receptor D2 (DRD2), DRD2 (gene 1813) (P14416 whole entry, looked up): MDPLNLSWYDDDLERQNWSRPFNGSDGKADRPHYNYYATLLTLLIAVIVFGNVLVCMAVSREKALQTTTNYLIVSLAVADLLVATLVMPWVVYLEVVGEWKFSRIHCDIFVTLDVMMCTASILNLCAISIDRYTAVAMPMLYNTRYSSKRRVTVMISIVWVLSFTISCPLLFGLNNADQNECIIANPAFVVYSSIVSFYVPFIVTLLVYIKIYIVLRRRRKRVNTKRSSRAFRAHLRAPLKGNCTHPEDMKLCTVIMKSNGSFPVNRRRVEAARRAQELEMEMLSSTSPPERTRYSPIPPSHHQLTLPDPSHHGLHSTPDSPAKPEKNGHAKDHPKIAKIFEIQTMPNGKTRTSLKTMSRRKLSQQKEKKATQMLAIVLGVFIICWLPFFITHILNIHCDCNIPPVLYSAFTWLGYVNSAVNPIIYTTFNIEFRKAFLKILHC
Procedure, shortened: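 Radioligand displacement used human DRD2 membranes extracted from CHO cells and was read by filter-based scintillation counting after 1.5 hours. Primary screening was in duplicate at 25 uM. Loss of signal versus DMSO was fitted, with concentration series in follow-up.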

[3] = biological target: human Histamine 1 Receptor (H1), HRH1 (gene 3269) (UniProt P35367); assay: NVS_GPCR_hH1: NovaScreen (NVS) G Protein-Coupled Receptor Assay for human Histamine 1 Receptor (H1) (AID 2283268)
Chain of human Histamine 1 Receptor (H1), HRH1 (gene 3269) (P35367 whole entry, looked up): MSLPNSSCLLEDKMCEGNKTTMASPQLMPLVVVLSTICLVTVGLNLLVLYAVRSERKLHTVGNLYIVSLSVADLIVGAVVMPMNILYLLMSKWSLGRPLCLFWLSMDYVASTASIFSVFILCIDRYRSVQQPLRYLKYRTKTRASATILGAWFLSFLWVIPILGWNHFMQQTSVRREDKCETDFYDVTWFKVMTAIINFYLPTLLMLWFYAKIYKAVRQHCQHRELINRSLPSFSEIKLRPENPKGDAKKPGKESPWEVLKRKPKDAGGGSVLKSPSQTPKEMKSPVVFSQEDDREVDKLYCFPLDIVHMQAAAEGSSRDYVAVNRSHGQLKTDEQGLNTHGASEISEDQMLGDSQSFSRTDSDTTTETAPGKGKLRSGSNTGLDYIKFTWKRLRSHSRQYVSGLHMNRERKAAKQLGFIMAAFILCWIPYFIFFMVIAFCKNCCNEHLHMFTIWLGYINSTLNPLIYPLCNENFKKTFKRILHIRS
Procedure, shortened: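 Cell-free radioligand displacement at human H1 receptor, 1 h, filter scintillation counting; primary screen 25 uM in duplicate, hits in concentration series; loss of binding fitted vs DMSO.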

[4] = biological target: D(1A) dopamine receptor (Homo sapiens) (UniProt P21728); assay: NVS_GPCR_hDRD1: NovaScreen (NVS) G Protein-Coupled Receptor Assay for human Dopamine Receptor D1 (DRD1) (AID 2283269)
Chain of D(1A) dopamine receptor (Homo sapiens) (P21728 whole entry, looked up): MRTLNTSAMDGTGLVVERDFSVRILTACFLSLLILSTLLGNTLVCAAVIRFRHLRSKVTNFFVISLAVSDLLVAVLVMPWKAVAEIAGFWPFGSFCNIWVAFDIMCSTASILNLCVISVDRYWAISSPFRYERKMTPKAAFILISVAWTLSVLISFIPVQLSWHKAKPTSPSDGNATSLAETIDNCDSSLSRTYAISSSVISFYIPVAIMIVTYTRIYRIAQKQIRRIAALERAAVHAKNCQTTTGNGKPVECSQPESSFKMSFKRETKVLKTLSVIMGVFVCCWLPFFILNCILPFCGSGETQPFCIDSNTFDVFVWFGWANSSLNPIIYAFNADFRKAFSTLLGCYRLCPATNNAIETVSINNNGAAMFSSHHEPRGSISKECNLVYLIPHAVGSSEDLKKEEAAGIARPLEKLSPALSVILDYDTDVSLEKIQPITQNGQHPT
Procedure, shortened: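 Cell-free competition with radioligand, filter-trapped and scintillation-counted 1 h post-dose, using HEK293-derived human D1 preparation. Duplicate single-point testing at 25 uM first, then concentration series for actives; DMSO served as baseline, loss-of-signal scored.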

[5] = biological target: Muscarinic acetylcholine receptor M1 (Homo sapiens) (UniProt P11229); assay: NVS_GPCR_hM1: NovaScreen (NVS) G Protein-Coupled Receptor Assay for human Muscarinic, M1 Receptor (AID 2283270)
Chain of Muscarinic acetylcholine receptor M1 (Homo sapiens) (P11229 whole entry, looked up): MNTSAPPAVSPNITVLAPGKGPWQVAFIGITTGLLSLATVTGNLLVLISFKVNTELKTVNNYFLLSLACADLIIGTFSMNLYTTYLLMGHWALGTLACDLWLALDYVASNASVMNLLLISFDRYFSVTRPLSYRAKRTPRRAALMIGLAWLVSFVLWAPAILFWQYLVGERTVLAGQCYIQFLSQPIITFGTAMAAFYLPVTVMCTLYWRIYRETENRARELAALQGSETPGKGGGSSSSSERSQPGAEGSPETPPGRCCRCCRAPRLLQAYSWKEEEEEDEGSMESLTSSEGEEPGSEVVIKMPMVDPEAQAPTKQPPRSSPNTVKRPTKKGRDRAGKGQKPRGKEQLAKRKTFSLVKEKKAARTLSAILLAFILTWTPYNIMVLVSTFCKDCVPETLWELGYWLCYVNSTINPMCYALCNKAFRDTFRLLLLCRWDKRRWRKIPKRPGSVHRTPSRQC
Procedure, shortened: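 Cell-free radioligand displacement using membrane protein extracted from CHO cells, read by filter-based scintillation counting 1 h after dosing. Loss of bound signal fitted versus DMSO; primary screen single concentration 25 uM in duplicate, actives followed by concentration series.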

[6] = biological target: human Leukotriene B4 Receptor 1 (LTB4-BLT1), LTB4R (gene 1241) (UniProt Q15722); assay: NVS_GPCR_hLTB4_BLT1: NovaScreen (NVS) G Protein-Coupled Receptor Assay for human Leukotriene B4 Receptor 1 (LTB4-BLT1) (AID 2283271)
Chain of human Leukotriene B4 Receptor 1 (LTB4-BLT1), LTB4R (gene 1241) (Q15722 whole entry, looked up): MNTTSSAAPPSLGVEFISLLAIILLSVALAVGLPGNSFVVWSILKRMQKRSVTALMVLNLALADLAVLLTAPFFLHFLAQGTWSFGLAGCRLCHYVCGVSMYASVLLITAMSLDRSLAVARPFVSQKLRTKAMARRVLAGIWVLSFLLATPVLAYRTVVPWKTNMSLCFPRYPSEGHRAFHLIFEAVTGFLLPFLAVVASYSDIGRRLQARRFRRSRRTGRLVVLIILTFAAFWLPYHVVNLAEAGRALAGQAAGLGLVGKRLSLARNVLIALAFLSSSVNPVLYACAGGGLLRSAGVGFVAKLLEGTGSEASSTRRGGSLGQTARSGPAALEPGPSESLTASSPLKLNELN
Procedure, shortened: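 Radioligand displacement binding on receptor extracted from human neutrophils, cell-free, 1 h after dosing; filter-based scintillation counting. Primary screen in duplicate at 25 uM, actives retested in concentration-response up to 50 uM; loss of signal versus DMSO.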

[7] = biological target: Muscarinic acetylcholine receptor M2 (Homo sapiens) (UniProt P08172); assay: NVS_GPCR_hM2: NovaScreen (NVS) G Protein-Coupled Receptor Assay for human Muscarinic, M2 Receptor (AID 2283273)
Chain of Muscarinic acetylcholine receptor M2 (Homo sapiens) (P08172 whole entry, looked up): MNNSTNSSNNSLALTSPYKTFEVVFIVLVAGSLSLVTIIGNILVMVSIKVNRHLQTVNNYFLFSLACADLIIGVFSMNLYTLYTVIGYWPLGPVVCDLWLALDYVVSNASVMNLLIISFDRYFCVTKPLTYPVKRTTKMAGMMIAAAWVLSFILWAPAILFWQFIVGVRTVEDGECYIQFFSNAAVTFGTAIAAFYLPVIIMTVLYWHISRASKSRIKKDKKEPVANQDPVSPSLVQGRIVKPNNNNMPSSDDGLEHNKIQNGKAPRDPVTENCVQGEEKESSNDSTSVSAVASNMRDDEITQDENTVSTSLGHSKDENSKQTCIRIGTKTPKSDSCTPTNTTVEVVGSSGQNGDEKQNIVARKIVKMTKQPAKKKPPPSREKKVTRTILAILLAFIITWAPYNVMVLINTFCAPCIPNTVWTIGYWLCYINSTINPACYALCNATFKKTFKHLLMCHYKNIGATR
Procedure, shortened: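 CHO membrane prep, radioligand + test compound, 1 h; filtration, scintillation count. Screen 25 uM duplicate → conc. series for actives. Readout: decrease in binding vs DMSO control.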

[8] = biological target: human Muscarinic, M4 Receptor, CHRM4 (gene 1132) (UniProt P08173); assay: NVS_GPCR_hM4: NovaScreen (NVS) G Protein-Coupled Receptor Assay for human Muscarinic, M4 Receptor (AID 2283274)
Chain of human Muscarinic, M4 Receptor, CHRM4 (gene 1132) (P08173 whole entry, looked up): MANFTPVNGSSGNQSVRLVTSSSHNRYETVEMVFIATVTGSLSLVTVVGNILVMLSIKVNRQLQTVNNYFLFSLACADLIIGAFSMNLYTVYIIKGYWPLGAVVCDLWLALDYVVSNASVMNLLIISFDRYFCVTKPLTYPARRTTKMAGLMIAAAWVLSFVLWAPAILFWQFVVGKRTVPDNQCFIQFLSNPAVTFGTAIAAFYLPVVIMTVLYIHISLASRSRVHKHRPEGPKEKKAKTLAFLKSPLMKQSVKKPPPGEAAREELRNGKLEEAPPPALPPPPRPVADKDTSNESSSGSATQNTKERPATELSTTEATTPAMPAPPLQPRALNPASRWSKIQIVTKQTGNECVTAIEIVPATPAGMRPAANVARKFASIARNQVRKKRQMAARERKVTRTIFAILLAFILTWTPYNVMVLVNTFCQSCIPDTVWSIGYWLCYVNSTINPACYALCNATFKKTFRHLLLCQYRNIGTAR
Procedure, shortened: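 Cell-free radioligand displacement using CHO-derived human M4 receptor protein, 1 h after dosing; bound radioactivity by filtration and scintillation counting. Primary screen single 25 uM duplicate, actives followed in concentration series.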

[9] = biological target: Muscarinic acetylcholine receptor M5 (Homo sapiens) (UniProt P08912); assay: NVS_GPCR_hM5: NovaScreen (NVS) G Protein-Coupled Receptor Assay for human Muscarinic, M5 Receptor (AID 2283275)
Procedure, shortened: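 Radioligand displacement on CHO-derived membrane preparations, 1 h, filter-based scintillation counting. Single-concentration duplicate screen at 25 uM; hits (e.g. 30% inhibition) retested in singleton concentration-response up to 50 uM. Loss of binding fitted versus DMSO.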

[10] = biological target: Neuropeptide Y receptor type 2 (Homo sapiens) (UniProt P49146); assay: NVS_GPCR_hNPY2: NovaScreen (NVS) G Protein-Coupled Receptor Assay for human Neuropeptide Receptor Y2 (NPY2) (AID 2283277)
Procedure, shortened: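 Radioligand binding on membranes extracted from SK-N-MC cells, cell-free, read 1 h after dosing by filter-based scintillation counting. Loss of signal vs DMSO. Primary screen in duplicate at 25 uM; actives followed up in concentration-response up to 50 uM.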

[11] = biological target: human Neurokinin, NK2 Receptor, TACR2 (gene 6865) (UniProt P21452); assay: NVS_GPCR_hNK2: NovaScreen (NVS) G Protein-Coupled Receptor Assay for human Neurokinin, NK2 Receptor (AID 2283278);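 also: actives reduce bound radioligand signal relative to DMSO baseline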
Chain of human Neurokinin, NK2 Receptor, TACR2 (gene 6865) (P21452 whole entry, looked up): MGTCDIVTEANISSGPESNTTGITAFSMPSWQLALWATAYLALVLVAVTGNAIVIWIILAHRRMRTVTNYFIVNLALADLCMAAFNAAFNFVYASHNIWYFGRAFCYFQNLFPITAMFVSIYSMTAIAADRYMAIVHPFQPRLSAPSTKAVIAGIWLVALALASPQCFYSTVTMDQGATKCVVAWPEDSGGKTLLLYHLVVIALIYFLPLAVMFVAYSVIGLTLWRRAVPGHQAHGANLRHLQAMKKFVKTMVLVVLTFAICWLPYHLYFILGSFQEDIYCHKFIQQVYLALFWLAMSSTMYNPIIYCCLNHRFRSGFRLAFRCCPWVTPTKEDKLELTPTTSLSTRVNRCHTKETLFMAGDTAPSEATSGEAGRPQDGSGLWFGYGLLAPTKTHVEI
Procedure, shortened: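 Cell-free radioligand binding using receptor protein extracted from CHO cells; readings taken 4 hours after chemical dosing by filter-based scintillation counting. Primary screen ran single concentration (25 uM) in duplicate; actives followed up in concentration series, loss-of-signal versus DMSO baseline.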

[12] = biological target: mouse Cholecystokinin, CCK1 Receptor (CCKA), Cckar (gene 12425) (UniProt O08786); assay: NVS_GPCR_mCCKAPeripheral: NovaScreen (NVS) G Protein-Coupled Receptor Assay for mouse Cholecystokinin, CCK1 Receptor (CCKA) (AID 2283285)
Chain of mouse Cholecystokinin, CCK1 Receptor (CCKA), Cckar (gene 12425) (O08786 whole entry, looked up): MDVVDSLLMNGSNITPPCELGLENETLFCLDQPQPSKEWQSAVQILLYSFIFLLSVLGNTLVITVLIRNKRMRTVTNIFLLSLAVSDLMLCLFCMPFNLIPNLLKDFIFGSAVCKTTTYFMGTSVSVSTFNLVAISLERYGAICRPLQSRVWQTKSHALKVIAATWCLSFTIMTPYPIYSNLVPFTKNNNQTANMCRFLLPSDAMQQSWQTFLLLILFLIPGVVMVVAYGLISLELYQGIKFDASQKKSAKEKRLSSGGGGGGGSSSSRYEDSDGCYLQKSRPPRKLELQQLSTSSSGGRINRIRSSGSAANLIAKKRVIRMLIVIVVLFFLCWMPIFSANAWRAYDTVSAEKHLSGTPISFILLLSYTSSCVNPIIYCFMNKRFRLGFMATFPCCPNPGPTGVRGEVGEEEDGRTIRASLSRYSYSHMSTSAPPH
Procedure, shortened: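 Radioligand competitive displacement on mouse pancreatic membranes, 2 h incubation; filter-based scintillation counting, loss of signal versus DMSO. Single-concentration screen at 25 uM in duplicate, actives retested in concentration-response up to 50 uM.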

[13] = biological target: rat Serotonin, 5-Hydroxytryptamine Receptor 1 (5HT1), Non-Selective Binding, Htr1a (gene 24473) (UniProt P19327); assay: NVS_GPCR_r5HT1_NonSelective: NovaScreen (NVS) G Protein-Coupled Receptor Assay for rat Serotonin, 5-Hydroxytryptamine Receptor 1 (5HT1), Non-Selective Binding (AID 2283286)
Procedure, shortened: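 Rat cortical membranes, radioligand displacement, 1 h incubation, read by filter scintillation. Primary screen in duplicate at 25 uM. Hits (e.g. ≥30% inhibition) went to concentration-response up to 50 uM, fitted as loss of binding versus DMSO.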

[14] = biological target: human Endothelin Receptor Type B (ETB), EDNRB (gene 1910) (UniProt P24530); assay: NVS_GPCR_hETB: NovaScreen (NVS) G Protein-Coupled Receptor Assay for human Endothelin Receptor Type B (ETB) (AID 2283267)
Chain of human Endothelin Receptor Type B (ETB), EDNRB (gene 1910) (P24530 whole entry, looked up): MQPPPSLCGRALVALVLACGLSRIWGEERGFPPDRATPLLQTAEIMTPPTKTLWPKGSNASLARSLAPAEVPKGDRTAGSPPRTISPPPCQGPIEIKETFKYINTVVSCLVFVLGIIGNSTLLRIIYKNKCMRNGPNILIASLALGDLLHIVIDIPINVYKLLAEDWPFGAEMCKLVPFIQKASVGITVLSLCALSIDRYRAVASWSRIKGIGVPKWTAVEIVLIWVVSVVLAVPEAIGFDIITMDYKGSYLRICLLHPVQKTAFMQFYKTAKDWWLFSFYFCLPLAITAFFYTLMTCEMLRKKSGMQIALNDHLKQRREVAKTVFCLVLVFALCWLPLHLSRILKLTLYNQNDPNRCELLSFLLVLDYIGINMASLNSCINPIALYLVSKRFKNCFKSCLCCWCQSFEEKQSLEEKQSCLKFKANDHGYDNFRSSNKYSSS
Procedure, shortened: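 Human astrocytoma cell membranes; radioligand competitive binding read by filter scintillation counting 4 hours after dosing. Single-concentration duplicate screen at 25 uM, then singleton concentration-response up to 50 uM; loss of signal versus DMSO.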

[15] = biological target: human Orphanin, Opioid Related Nociceptin Receptor 1 (ORL1), OPRL1 (gene 4987) (UniProt P41146); assay: NVS_GPCR_hORL1: NovaScreen (NVS) G Protein-Coupled Receptor Assay for human Orphanin, Opioid Related Nociceptin Receptor 1 (ORL1) (AID 2283283)
Procedure, shortened: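 Filter-based radioligand displacement with receptor extracted from HEK293 cells, read 1 hour after dosing by scintillation counting. Duplicate single-point screen at 25 uM; qualifying chemicals then run in concentration-response to 50 uM, analysed relative to DMSO.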

[16] = biological target: human Thromboxane A2 Receptor (TXA2), TBXA2R (gene 6915) (UniProt P21731); assay: NVS_GPCR_hTXA2: NovaScreen (NVS) G Protein-Coupled Receptor Assay for human Thromboxane A2 Receptor (TXA2) (AID 2283282);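 also: actives reduce bound radioligand signal relative to DMSO baseline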
Procedure, shortened: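 Cell-free radioligand binding with human platelet-derived receptor; 1 h after dosing, filter-based scintillation counting, loss of signal vs DMSO. Primary screen in duplicate at 25 uM.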

[17] = biological target: human Vasopressin 1A Receptor (V1A), AVPR1A (gene 552) (UniProt P37288); assay: NVS_GPCR_hV1A: NovaScreen (NVS) G Protein-Coupled Receptor Assay for human Vasopressin 1A Receptor (V1A) (AID 2283284)
Chain of human Vasopressin 1A Receptor (V1A), AVPR1A (gene 552) (P37288 whole entry, looked up): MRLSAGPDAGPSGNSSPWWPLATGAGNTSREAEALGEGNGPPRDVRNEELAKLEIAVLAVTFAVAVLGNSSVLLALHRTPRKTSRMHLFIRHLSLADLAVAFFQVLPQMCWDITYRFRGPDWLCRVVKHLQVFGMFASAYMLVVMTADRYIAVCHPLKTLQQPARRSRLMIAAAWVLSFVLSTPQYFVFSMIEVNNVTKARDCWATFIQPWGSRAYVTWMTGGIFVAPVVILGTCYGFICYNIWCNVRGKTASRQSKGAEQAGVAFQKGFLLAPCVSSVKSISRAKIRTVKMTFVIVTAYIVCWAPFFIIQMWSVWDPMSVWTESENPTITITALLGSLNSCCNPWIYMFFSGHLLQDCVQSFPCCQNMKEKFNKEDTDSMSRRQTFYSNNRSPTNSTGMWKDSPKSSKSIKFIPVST
Procedure, shortened: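 Cell-free radioligand displacement on human platelet preparations, 1.5 h incubation, filter-based scintillation counting. Chemicals first tested in duplicate at 25 uM; actives then run in concentration-response up to 50 uM, loss of signal fitted against DMSO.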

[18] = biological target: human Neuropeptide Receptor Y1 (NPY1), NPY1R (gene 4886) (UniProt P25929); assay: NVS_GPCR_hNPY1: NovaScreen (NVS) G Protein-Coupled Receptor Assay for human Neuropeptide Receptor Y1 (NPY1) (AID 2283276)
Procedure, shortened: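 Cell-free radioligand binding using receptor extracted from SK-N-MC cells, 1 h incubation, filter-based scintillation counting. Primary screen single concentration 25 uM in duplicate; actives followed in concentration series. Loss of bound signal scored versus DMSO.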

[19] = biological target: human Neurotensin Receptor (NTS), NTSR1 (gene 4923) (UniProt P30989); assay: NVS_GPCR_hNTS: NovaScreen (NVS) G Protein-Coupled Receptor Assay for human Neurotensin Receptor (NTS) (AID 2283279)
Procedure, shortened: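 Radioligand displacement on human NTSR1 protein from CHO cells, cell-free, 1 h, filter-based scintillation counting. Primary screen at 25 uM in duplicate; hits rerun in concentration-response up to 50 uM.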

Measured: AC50

NCc1cccc(C2CCN(C(=O)c3ccc(C#Cc4ccccc4F)o3)CC2)c1
active: [1] 25 µM | [2] 9.74 µM | [3] 22.1 µM | [4] 5.14 µM | [5] 1.78 µM | [6] 25 µM | [7] 0.923 µM | [8] 0.882 µM | [9] 4.14 µM | [10] 2.33 µM | [11] 2.9 µM | [12] 13.6 µM | [13] 4.96 µM

O=C1c2ccccc2C(=O)N1CCc1noc(-c2ccc(CN3CCCCCC3)s2)n1
inactive: [14] | [6]
active: [2] 10.1 µM | [3] 7.44 µM | [5] 7.52 µM | [7] 2.83 µM | [8] 7.92 µM | [9] 7.99 µM | [11] 12.3 µM

CN(C)C(=O)C1(N2CCCCC2)CCN(CC[C@@]2(c3ccc(Cl)c(Cl)c3)CN(C(=O)c3ccccc3)CCO2)CC1
inactive: [11] | [13]
active: [1] 12.2 µM | [2] 1.59 µM | [3] 20.3 µM | [4] 23.6 µM | [5] 11.7 µM | [7] 6.82 µM | [8] 6.99 µM | [9] 6.44 µM | [10] 8.65 µM | [15] 4.88 µM | [12] 3.99 µM

CCN(Cc1cccnc1)C(=O)c1cccc(Cl)c1[C@]1(C)C(=O)N(Cc2ccc(OC)cc2OC)c2ccc(Cl)cc21
active: [2] 1.91 µM | [4] 2.53 µM | [6] 1.49 µM | [9] 4.06 µM | [16] 6.61 µM
inactive: [17]

CCCCCc1ccc(N)cc1
inactive: [14]

CN(C[C@@H](CC[N+]12CCC(C3CCCCC3)(CC1)CC2)c1ccc(Cl)c(Cl)c1)C(=O)c1cc(C(F)(F)F)cc(C(F)(F)F)c1
inactive: [14]

CC1(C)NC(=O)N(c2ccc([N+](=O)[O-])c(C(F)(F)F)c2)C1=O
inactive: [4]

O=c1[nH]sc2ccccc12
active: [4] 6.83 µM | [18] 4.62 µM | [15] 3.2 µM

Clc1cc(Cl)c2c(c1)N=C1CCCCCN1C2
active: [5] 2.74 µM

CCCC(=O)OCCC(C)C
active: [19] 15 µM

c1ccc(C[n+]2cccc3ccccc32)cc1
inactive: [17]

Cc1occc1C(=O)Nc1ccc(C(=O)N2CCC(F)(F)/C(=C\C(=O)N3CCC(N4CCCCC4)CC3)c3ccccc32)cc1
active: [17] 0.00237 µM

CC(C)(C)c1csc(-c2cc3cc(OCc4ccccc4CC(=O)O)ccc3o2)n1
inactive: [12]
